Structures are written as SMILES. Compounds without any hit were thinned out: in the full panel of roughly 83,000, 20% have a hit.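 A percent growth of 40 corresponds to 60% growth inhibition; 0 means no net growth; -100 means all cells died. Active threshold: below 10.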 Calls of active or inactive are those of the source.

The first assay has as its system COLO 205 colon. Briefly: NCI-60 one-dose screen, 48 h (100 = growth as untreated, 0 = no growth, -100 = all killed). The note with it: 10 µM unless noted.
Turning to `O=C(C[C@@]1(O)C(=O)Nc2c(Cl)ccc(Cl)c21)c1ccc(C2CC2)cc1`, the growth was 1.09% (active).

Regarding `CC1=NN(c2cccc(Cl)c2)C(=O)/C1=C\c1cn(CC(O)CN2CCCCC2)c2ccccc12` (stereo not given), the growth was -58% (active).

Consider `Fc1ccc(Nc2nc3nonc3nc2Nc2ccc(F)cc2)cc1`, for which the growth was -80.2% (active).

With `Cc1nc2ccccc2c(/C=C/c2ccc(Cl)cc2)c1C(=O)/C=C/c1ccc(Cl)cc1`, the growth was -24.5% (active).

For `Cc1csc(NC(=O)c2sc3nc(-c4cccs4)ccc3c2N)n1`, the growth is 103% (inactive).

Take `Cc1nc(C)c(-c2nn3c(-c4cccc(F)c4)nnc3s2)s1`: the growth was 101% (inactive).

Turning to `Cc1cc2c(F)c(Oc3ncnc(Nc4ccc(N5C[C@@H](C)N[C@@H](C)C5)cc4)c3C#N)cc(F)c2[nH]1`, the growth is -56.5% (active).

The test system of the next assay is DU-145 prostate. Described as above. The note with it: 10 µM unless noted.
On to `O=[N+]([O-])c1ccc(-c2cc3c(Nc4ccc(OCc5cccc(Cl)c5)c(Cl)c4)ncnc3s2)cc1`, for which the growth was 70.4% (inactive).

Regarding `COC(=O)Nc1nc2ccc(C(=O)C3CC3)cc2[nH]1`, the growth is 1.8% (active).

Turning to `N#Cc1cnn2c(-c3ccc(Cl)cc3)nc(NC3CC3)nc12`, the growth is 88.8% (inactive).

In the case of `O=C(C[C@@]1(O)C(=O)Nc2c(Cl)ccc(Cl)c21)c1ccc(C2CC2)cc1`, the growth is 16.5% (inactive).

As for `CC1=NN(c2cccc(Cl)c2)C(=O)/C1=C\c1cn(CC(O)CN2CCCCC2)c2ccccc12` (stereo not given), the growth was 96.7% (inactive).

For the compound `Cc1nn(-c2ccccc2)c2c1C(c1ccc([N+](=O)[O-])cc1)C(C#N)=C(N)O2` (stereo not given), the growth is 111% (inactive).

With `N#Cc1cnn2c(-c3ccc(Cl)cc3)nc(NCCc3ccccc3)nc12`, the growth was 99.5% (inactive).

Turning to `COc1ccc(-c2nnc(SCC(=O)NC3=NN=C(c4ccccc4)CS3)o2)cc1`, the growth was 102% (inactive).

For the compound `C#C[C@]1(O)CC[C@H]2[C@@H]3CC=C4c5sc(N=C(N)N)nc5CC[C@]4(C)[C@H]3CC[C@@]21C`, the growth is 8.62% (active).

Consider `Cc1c(Cl)cccc1NS(=O)(=O)c1ccccc1`, for which the growth is 143% (inactive).

As for `Fc1ccc(Nc2nc3nonc3nc2Nc2ccc(F)cc2)cc1`, the growth was 23.8% (inactive).

Consider `Cc1nc2ccccc2c(/C=C/c2ccc(Cl)cc2)c1C(=O)/C=C/c1ccc(Cl)cc1`, for which the growth was -70.5% (active).

In the case of `Fc1ccc(Nc2nc(Nc3ccc(-c4nc5ccccc5[nH]4)cc3)c3cn[nH]c3n2)cc1`, the growth is 54.3% (inactive).

For the compound `Nc1ccc(-c2cc3c(Nc4ccc(OCc5cccc(F)c5)c(Cl)c4)ncnc3s2)cc1`, the growth was 36.9% (inactive).

Take `O=[N+]([O-])c1ccc(-c2cc3c(Nc4ccc(Cl)c(C(F)(F)F)c4)ncnc3s2)cc1`: the growth was 23% (inactive).

As for `O=[N+]([O-])c1ccc(-c2cc3c(Nc4ccc(Sc5nc6ccccc6s5)c(Cl)c4)ncnc3s2)cc1`, the growth is 44.9% (inactive).

As for `CCOC(=O)N1CCc2c(sc3c2C(=O)N[C@H](c2ccc(OC)cc2)N3)C1`, the growth was 113% (inactive).

As to `Cc1cn(C2CCCCC2)c(=O)[nH]c1=O`, the growth is 163% (inactive).

For `Cc1csc(NC(=O)c2sc3nc(-c4cccs4)ccc3c2N)n1`, the growth is 96.4% (inactive).

Consider `Clc1ccc(-c2nc(NCCc3ccccc3)nc3c(NCCc4ccccc4)cnn23)cc1`, for which the growth is 84.5% (inactive).

With `Cc1nc(C)c(-c2nn3c(-c4cccc(F)c4)nnc3s2)s1`, the growth was 102% (inactive).

As to `COc1ccc(-c2nnc(-c3ccc4c(c3)nc(-c3ccccc3)n4C3CCCCC3)o2)cc1`, the growth was 71.7% (inactive).

Regarding `Cc1cc2c(F)c(Oc3ncnc(Nc4ccc(N5C[C@@H](C)N[C@@H](C)C5)cc4)c3C#N)cc(F)c2[nH]1`, the growth is 38.9% (inactive).

Another assay relates to K-562 leukemia. The assay is described as above. The following applies: 10 µM unless noted.
For the compound `CCCCCCNc1cc(C)nc2ccc(OC)cc12`, the growth is 21% (inactive).

For `Cc1ccc(C)c2c1C(=O)OC2=O`, the growth was 78.9% (inactive).

`CCN(CC)CCCNC(=O)c1ccc(N)cc1O`: the growth was 12.3% (inactive).

In the case of `COC(=O)Nc1nc2ccc(C(=O)C3CC3)cc2[nH]1`, the growth was -15.1% (active).

In the case of `CCOC(=O)C(O)C(O)(c1ccccc1)c1ccccc1` (stereo not given), the growth is 98% (inactive).

Regarding `O=C(C[C@@]1(O)C(=O)Nc2c(Cl)ccc(Cl)c21)c1ccc(C2CC2)cc1`, the growth is 7.6% (active).

Turning to `CN(CCC(=O)/C(=C\c1ccccc1)c1ccc(Cl)cc1)Cc1ccccc1`, the growth was 22.7% (inactive).

`CC1=NN(c2cccc(Cl)c2)C(=O)/C1=C\c1cn(CC(O)CN2CCCCC2)c2ccccc12` (stereo not given): the growth is 28.9% (inactive).

Regarding `O=C(NCOC(O)C(Cl)(Cl)Cl)NCOC(O)C(Cl)(Cl)Cl` (stereo not given), the growth is 22.2% (inactive).

On to `O=[N+]([O-])c1ccccc1C(O)Cc1ccc2ccccc2n1` (stereo not given), for which the growth is 108% (inactive).

As to `CCOC(=O)C(=CNc1ccccc1[N+](=O)[O-])C(=O)OCC`, the growth is 96.7% (inactive).

On to `Cc1ccc(NSc2ccccc2[N+](=O)[O-])cc1`, for which the growth is 16.9% (inactive).

For the compound `CN(C)CCC(O)(Cc1ccccc1)c1ccccc1` (stereo not given), the growth is 103% (inactive).

In the case of `CCOc1cc(N)ccc1C(=O)NCCCN(CC)CC`, the growth was 80.3% (inactive).

Regarding `C#C[C@]1(O)CC[C@H]2[C@@H]3CC=C4c5sc(N=C(N)N)nc5CC[C@]4(C)[C@H]3CC[C@@]21C`, the growth was -21.1% (active).

As for `CCCCCCCCN(CCCCCCCC)C(=N)c1ccnc2ccccc12`, the growth is -52.7% (active).

As for `COc1cc(-c2ccc(N=Nc3c(O)c(C(=O)Nc4ccccc4OC)cc4ccccc34)c(OC)c2)ccc1N=Nc1c(O)c(C(=O)Nc2ccccc2OC)cc2ccccc12`, the growth was 90.6% (inactive).

Consider `O=C1c2ccccc2C2(c3ccc(O)cc3)c3ccccc3Oc3cccc1c32` (stereo not given), for which the growth was 19.8% (inactive).

For the compound `Fc1ccc(Nc2nc3nonc3nc2Nc2ccc(F)cc2)cc1`, the growth was 9% (active).

Turning to `Cc1nc2ccccc2c(/C=C/c2ccc(Cl)cc2)c1C(=O)/C=C/c1ccc(Cl)cc1`, the growth is 2% (active).

For `Fc1ccc(Nc2nc(Nc3ccc(-c4nc5ccccc5[nH]4)cc3)c3cn[nH]c3n2)cc1`, the growth is -28.7% (active).

On to `Cc1csc(NC(=O)c2sc3nc(-c4cccs4)ccc3c2N)n1`, for which the growth is 90.2% (inactive).

As for `Cc1nc(C)c(-c2nn3c(-c4cccc(F)c4)nnc3s2)s1`, the growth is 70.4% (inactive).

`Cc1cc2c(F)c(Oc3ncnc(Nc4ccc(N5C[C@@H](C)N[C@@H](C)C5)cc4)c3C#N)cc(F)c2[nH]1`: the growth was -40.4% (active).

For `CCN(CC)CCCNC(=O)c1ccc(N)cc1`, the growth is 35.8% (inactive).

Values taken from PubChem BioAssay (NCI).
